Compound activity: PubChem BioAssay, National Center for Advancing Translational Sciences (NCATS)
IL-1B inflam inh: inflammasome signaling inhibition, IL-1 beta readout. THP-1 LPS/ATP IL-1B secretion, AlphaLISA, 16 h; hits give low values. activity change, % at 57.5 µM. 360,000 tested, 4.7% active; in the data active means activity change below about -50%; inconclusive means mostly about -30% to -49%
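THP-1 cells pretreated 1 hr with compounds (up to 57.5 uM final), then stimulated with LPS (250 ng/mL final) plus ATP (1.25 mM final); secreted IL-1B measured by AlphaLISA after 16 hr, decreased signal indicating inhibition.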
HT1080 IDH1KD tx: kills HT-1080 cells with IDH1 knockdown | HT-1080 IDH1 knockdown viability, ATP luminescence, 48 h | Potency, µM (doses to about 46.1 µM), for the others: top-dose activity, negative = toxicity, usual class: cytotoxic | 360,000 tested, 2% active | AID 686971;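 further: potency means the concentration at half of the fitted maximal effect; 0% = DMSO wells and -100% = cell-free medium wells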
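CellTiter-Glo luminescence after 48 h compound exposure at 37 degrees C of IDH1-knockdown HT-1080 cells in 5% FBS RPMI. %Activity scaled between DMSO wells and cell-free media wells, with curves fitted and assigned curve classes.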
HT1080-NT tox: kills 2HG-producing HT-1080-NT fibrosarcoma cells. HT-1080-NT fibrosarcoma viability, CellTiter-Glo ATP luminescence, 48 h. Potency, µM (top dose mostly 46.1 µM), without a hit: top-dose activity, negative = less viability, most hits filed as cytotoxic. 360,000 tested, 1.6% active. AID 686970;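 further: NT is the 2HG producing partner of a matched IDH1 knockdown line; potency means the concentration at half of the fitted maximal effect; 0% = DMSO-treated cells and -100% = media-only wells without cells; nearly all actives have a fitted effect of over 55% in size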
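750 cells/well, RPMI + 5% FBS; 2 h settle, compound pin-transfer, 48 h at 37 degrees C. CellTiter-Glo 10 min RT, luminescence. Normalized to DMSO and media-only wells.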
12-LOX inh: inhibitors of human 12S-lipoxygenase ALOX12; P18054; purified 12hLO, xylenol orange hydroperoxide absorbance; Potency, µM (doses to about 108 µM), without a hit: at the highest dose activity change, negative = inhibition, most hits filed as inhibitors; 580,000 tested, 1.1% active; further: potency means the concentration at half of the fitted maximal effect
Target sequence (P18054 whole entry, looked up): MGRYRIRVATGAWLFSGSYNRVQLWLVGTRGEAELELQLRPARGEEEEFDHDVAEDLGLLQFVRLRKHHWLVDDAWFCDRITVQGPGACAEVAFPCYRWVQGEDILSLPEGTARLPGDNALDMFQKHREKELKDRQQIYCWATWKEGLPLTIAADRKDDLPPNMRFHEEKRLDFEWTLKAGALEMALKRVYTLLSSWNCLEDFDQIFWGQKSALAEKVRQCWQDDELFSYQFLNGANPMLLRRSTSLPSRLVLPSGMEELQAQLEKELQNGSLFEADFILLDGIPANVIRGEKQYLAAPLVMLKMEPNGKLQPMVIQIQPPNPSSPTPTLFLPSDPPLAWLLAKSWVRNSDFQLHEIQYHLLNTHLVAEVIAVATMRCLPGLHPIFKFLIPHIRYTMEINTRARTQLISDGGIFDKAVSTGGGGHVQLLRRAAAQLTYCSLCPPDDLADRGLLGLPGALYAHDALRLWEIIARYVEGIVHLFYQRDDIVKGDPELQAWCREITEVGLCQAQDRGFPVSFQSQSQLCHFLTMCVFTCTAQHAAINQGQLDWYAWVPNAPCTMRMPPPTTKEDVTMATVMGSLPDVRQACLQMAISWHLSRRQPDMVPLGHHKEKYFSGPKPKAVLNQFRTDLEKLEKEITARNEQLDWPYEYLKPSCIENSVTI
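Hydroperoxide product was detected by ferrous iron/xylenol orange as the 573 to 405 nm absorbance ratio. Arachidonic acid at 40 uM (final) was turned over for 30 min at room temperature by 150 nM human 12hLO, pH 7.0 Hepes buffer, after 15 min compound preincubation.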
DT40 TDP1 CPT: growth inhibition of DT40 Tdp1-/-;hTDP1 cells with camptothecin (screen for TDP1 inhibitors). chicken DT40 Tdp1-/-;hTDP1 cells + 20 nM CPT, ATP luminescence, 48 h. Potency, µM (top dose mostly 46.2 µM), for the others: at the highest dose activity change, negative = growth inhibition, most hits filed as inhibitors. 420,000 tested, 12% active; further: potency means the concentration at half of the fitted maximal effect; nearly all actives have a fitted effect of over 55% in size
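Cell growth measured by CellTiter-Glo luminescence after a minimum 48 h, 37 C compound exposure with 20 nM CPT in Tdp1-knockout DT40 cells stably expressing hTDP1, seeded 400/well; qHTS titration format.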
TDP1 cell noCPT: qHTS for Inhibitors of human tyrosyl-DNA phosphodiesterase 1 (TDP1): qHTS in cells in absence of CPT; DT40 Tdp1-/- hTDP1 cells, no CPT, ATP luminescence, 48 h; AID 686978, 2013; Potency, µM (top dose mostly 46.2 µM), for the others: at the highest dose activity change, negative = growth inhibition, most hits filed as inhibitors; 420,000 tested, 15% active; further: potency means the concentration at half of the fitted maximal effect; nearly all actives have a fitted effect of over 55% in size
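Chicken DT40 Tdp1-/- cells stably complemented with human TDP1 were seeded at 400 cells/well with DMSO in place of 20 nM camptothecin. After compound pinning, cells grew at least 48 hr at 37 °C; viability read by CellTiter-Glo luminescence.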
* hit, by the source's call; [ ] = dose if it differs, or a comment. Shown is part of a subset that was picked to be rich in hits. Unless noted, the call rests on the fitted dose curve; in most records, active means well fitted curve in the direction sought with a large enough effect; inconclusive means small, poorly fitted or top-dose-only effect, or another doubt; inactive means no such curve, though single readings can be large; an effect the other way counts as inactive or inconclusive. Unless noted, on the % scale 0 is the no-effect control and ±100 the full control effect.

Results for COc1ccc(Nc2cc(C(=O)NCc3ccccc3)c3ccccc3n2)cc1 ?
12-LOX inh: -29%; DT40 TDP1 CPT: inconclusive; TDP1 cell noCPT: -26%

Results for Cc1cccc(OCCNc2cc(N3CCN(C)CC3)ccc2[N+](=O)[O-])c1 ?
IL-1B inflam inh: inconclusive; HT1080 IDH1KD tx: 16%; HT1080-NT tox: 2%; 12-LOX inh: 12%; DT40 TDP1 CPT: inconclusive; TDP1 cell noCPT: 23µM*

What do the screens show for `O=C(CCc1ccccc1)NCc1ccncc1`?
IL-1B inflam inh: 4; HT1080 IDH1KD tx: -2%; HT1080-NT tox: -6%; 12-LOX inh: 22%; DT40 TDP1 CPT: -12%; TDP1 cell noCPT: 9%

How did N#Cc1ccccc1CN1CCNc2nc(CNCc3ccc4c(c3)OCO4)n(Cc3ccccc3)c2C1=O do in these assays?
12-LOX inh: 61%

What do the screens show for `Cc1sc(N2CCCC2)nc1-c1ccc(NS(C)(=O)=O)cc1`?
12-LOX inh: 35µM*

What do the screens show for `CCOC(=O)c1c(NC(=O)CSc2cn(CCNC(=O)c3ccccc3F)c3ccccc23)sc2c1CCCC2`?
12-LOX inh: -8%; DT40 TDP1 CPT: 16µM*; TDP1 cell noCPT: 16µM*

How did CN1/C(=C\C(=O)COC(=O)c2ccc([N+](=O)[O-])o2)C(C)(C)c2ccccc21 do in these assays?
IL-1B inflam inh: 8; HT1080 IDH1KD tx: 3%; HT1080-NT tox: 1%; 12-LOX inh: 0%; DT40 TDP1 CPT: -11%; TDP1 cell noCPT: -15%

Results for Cc1ccccc1C(=O)N1CCC(C(=O)Nc2ccc(C)c(S(=O)(=O)N3CCCCC3)c2)CC1 ?
IL-1B inflam inh: -26; HT1080 IDH1KD tx: -10%; HT1080-NT tox: -1%; 12-LOX inh: 17%; DT40 TDP1 CPT: 13µM*; TDP1 cell noCPT: 5.8µM*

Results for COc1ccccc1CNS(=O)(=O)c1ccc(N2CCCC2)cc1Br ?
IL-1B inflam inh: -5; HT1080 IDH1KD tx: -13%; HT1080-NT tox: -11%; 12-LOX inh: -11%; DT40 TDP1 CPT: 16µM*; TDP1 cell noCPT: inconclusive

How did CC(=O)Nc1ccc(CN(C)c2c(C)nc3ccc(C(=O)Nc4ccc(Cl)c(Cl)c4)cn23)cc1 do in these assays?
IL-1B inflam inh: -53*; HT1080 IDH1KD tx: inconclusive; HT1080-NT tox: inconclusive; 12-LOX inh: 15%; DT40 TDP1 CPT: inconclusive; TDP1 cell noCPT: inconclusive

How did CN(C)c1ccc(NC(=O)C2(c3cccs3)CCOCC2)cc1 do in these assays?
12-LOX inh: -1%; DT40 TDP1 CPT: -4%; TDP1 cell noCPT: -2%

What do the screens show for `CC(C)CC(COCc1cccc(Cl)c1)N1CCN(C(=O)c2cccc(C(F)(F)F)c2)CCC1=O` (stereo unspecified)?
IL-1B inflam inh: -16; HT1080 IDH1KD tx: -23%; HT1080-NT tox: -26%; 12-LOX inh: -20%; DT40 TDP1 CPT: inconclusive; TDP1 cell noCPT: inconclusive

How did CCOc1ccc2nc(N3CCN(C(=O)c4ccc(S(=O)(=O)CC)cc4)CC3)sc2c1 do in these assays?
12-LOX inh: -19%; DT40 TDP1 CPT: 18µM*; TDP1 cell noCPT: 18µM*

How did CCN(N=O)c1ccc(/C=C/c2ccnc3ccccc23)cc1 do in these assays?
DT40 TDP1 CPT: 6.3µM*; TDP1 cell noCPT: 6.3µM*

What do the screens show for `CCOC(=O)c1c(-c2ccccc2)csc1NC(=O)CCN1CCOCC1`?
IL-1B inflam inh: 9; HT1080 IDH1KD tx: 1%; HT1080-NT tox: -1%; 12-LOX inh: inconclusive; DT40 TDP1 CPT: inconclusive; TDP1 cell noCPT: 23µM*

How did COc1ccc(CNC(=O)c2c(C)oc3c2C(=O)c2ccccc2C3=O)cc1 do in these assays?
IL-1B inflam inh: 37; HT1080 IDH1KD tx: -10%; HT1080-NT tox: inconclusive; 12-LOX inh: inconclusive; DT40 TDP1 CPT: 8.2µM*; TDP1 cell noCPT: 10µM*

Results for C[C@H](O)c1onc(-c2ccc(F)cc2)c1C(=O)N1CCCCC1 ?
12-LOX inh: -12%[176 µM]

How did O=C(COc1ccc(F)cc1)Nc1ccc2c(=O)c3cccc(F)c3oc2c1 do in these assays?
12-LOX inh: -28%

Results for COc1ccc(N=C2SC(CC(=O)Nc3ccccc3)C(=O)N2Cc2ccccn2)cc1 (stereo unspecified) ?
IL-1B inflam inh: -67*; HT1080 IDH1KD tx: -8%; HT1080-NT tox: -27%; 12-LOX inh: 2%; DT40 TDP1 CPT: 29µM*; TDP1 cell noCPT: 23µM*

Results for O=[N+]([O-])c1cc2no[n+]([O-])c2cc1N1CCCCC1 ?
IL-1B inflam inh: -78*; HT1080 IDH1KD tx: -2%; HT1080-NT tox: 12%; 12-LOX inh: inconclusive; DT40 TDP1 CPT: 0.58µM*; TDP1 cell noCPT: 0.92µM*

Results for O=C(COC(=O)c1cc2ccccc2[nH]1)Nc1ccc2ccccc2c1 ?
12-LOX inh: -1%

Results for COc1ccc(C2=NN(C(C)=O)C(c3ccc4nccnc4c3)C2)cc1OC (stereo unspecified) ?
12-LOX inh: -26%

How did CSc1ccccc1NC(=O)C1(C)CCN1C(=O)Cc1ccc(-c2ccccc2)cc1 (stereo unspecified) do in these assays?
IL-1B inflam inh: 0; HT1080 IDH1KD tx: inconclusive; HT1080-NT tox: inconclusive; 12-LOX inh: 2%; DT40 TDP1 CPT: inconclusive; TDP1 cell noCPT: 18µM*

What do the screens show for `CN(c1ccccc1)S(=O)(=O)c1cccc(C(=O)NCCc2ccc(O)c(O)c2)c1`?
IL-1B inflam inh: 14; HT1080 IDH1KD tx: inconclusive; HT1080-NT tox: -26%; 12-LOX inh: inconclusive; DT40 TDP1 CPT: 8.2µM*; TDP1 cell noCPT: 12µM*

Results for COc1ccccc1NC(=O)C(C)OC(=O)c1nn(C)c(=O)c2ccccc12 (stereo unspecified) ?
12-LOX inh: 20%
